# Only some compounds are listed: those with a hit (about 13% of all), similar ones and a draw of the others.
# CHOP inh – blocks CHOP induction under ER stress | CHO-K1 CHOP-promoter luciferase, tunicamycin-induced, 15-18 h | inhibition, % at 10 µM | hit rate 3.8% among 220,000 | AID 2732;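 active = compounds that reduced the stress-induced luciferase reporter signal by more than about 70% of percent inhibition, limit read from the data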;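 note: 0% = tunicamycin plus vehicle and 100% = wells without tunicamycin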
# L major viab – inhibitors of Leishmania major promastigote growth; Leishmania major promastigotes, resazurin fluorescence viability; inhibition, % at 10 µM; hit rate 9% among 200,000; in the data active = inhibition above about 50%;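 note: promastigotes grown with compound for 44 hours at 28 °C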
# RAM inhibit – blocks the yeast RAM network; S. cerevisiae dse1pr::URA3 reporter, 5-FOA growth OD615, 2 d; analog-sensitive cbk1-as2 kinase mutant strain; hit rate 1.8% among 190,000; inhibition, % at 50 µM; AID 868;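 active = inhibition above a set limit, 3 SD over mean compound inhibition, cut at about 8.4% in these data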;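 note: 0% = DMSO-only wells with no growth and 100% = 10 µM 1-NA-PP1 full growth; inhibition rescues growth on 5-FOA so higher OD means more RAM inhibition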
# WT yeast gro inh – growth inhibition of WT yeast, mitochondrial fusion screen; inhibition, % at 10 µM; AID 1362; hit rate 2.1% among 190,000; mitochondrial fusion phenotypic screen, WT strain; in the data active = inhibition above about 58%; tested in S. cerevisiae
# The depositor's hits bear a star; / = no result given.
SMILES,CHOP inh,L major viab,RAM inhibit,WT yeast gro inh
CCO[C@H]1OC(C(=O)N2CCN(Cc3ccc4c(c3)OCO4)CC2)=C[C@@H](c2ccc(Br)cc2)[C@@H]1CCCO,9,44,0,35
CCN1CCN(c2ccc([N+](=O)[O-])c(Sc3nc4ccccc4[nH]3)c2)CC1,-6,15,1,-8
COc1ccc(N2CCN(C(c3cc4cc(C)ccc4[nH]c3=O)c3nnnn3Cc3ccccc3)CC2)cc1 (configuration not stated),47,99*,2,6
CC(=O)c1ccc(N2CCN(C(=O)C3CCCN(S(=O)(=O)c4c(C)[nH]c(=O)[nH]c4=O)C3)CC2)cc1 (configuration not stated),6,-2,3,-3
CCOc1ccc(OCc2cccc(C(=O)N3CCCC3)c2)cc1,23,-9,-1,2
O=C(O)c1cc([N+](=O)[O-])ccc1NCCc1ccccc1,23,/,/,/
O=S(=O)(c1cccs1)N1CCc2ccccc21,45,41,0,12
COc1ccc(NS(=O)(=O)c2cccc(Cl)c2Cl)cc1S(=O)(=O)N1CCCCC1,16,2,5,-2
Cc1cc(OCCCCCNCCO)ccc1Cl,28,100*,0,1
O=C(Cn1nc(-c2ccccc2)ccc1=O)Nc1ccc(NC(=O)c2ccccn2)cc1,94*,-2,2,-12
COC(=O)c1ccc(COC(=O)C(CCS(C)(=O)=O)N2C(=O)c3ccccc3C2=O)cc1 (configuration not stated),12,-4,1,2
CCOC(=O)c1c(-c2ccc(C)cc2)csc1NC(=O)C1CCCO1 (configuration not stated),58,7,4,58*
Cc1ccc(C(C)C)c(OCC(=O)N/N=C/c2cccn2C)c1,96*,/,/,/
CC(C)(C)OC(=O)N[C@@H](CC(=O)OCc1ccccc1)C(=O)O,2,-10,0,-3
COc1ccc(Cn2nnnc2C(c2cc3ccc(OC)cc3[nH]c2=O)N2CCC(C)CC2)cc1 (configuration not stated),21,16,1,-4
COc1ccc(-n2cnnc2SCC(=O)Nc2cc(C(C)(C)C)nn2-c2ccccc2)cc1,50,4,3,/
CC1CCN(CCCNC(=O)c2ccc3c(=O)n(Cc4ccc(Cl)cc4)c(=S)[nH]c3c2)CC1,-44,100*,0,19
O=C(N/N=C/c1cccc(F)c1)c1cc(-c2ccco2)nc2ccccc12,8,30,5,60*
Cc1cc(NC(=O)c2ccccc2)c(Cl)cc1N,72*,/,/,/
N#Cc1ccc(C(=O)Nc2nnc(-c3ccco3)o2)cc1,7,5,2,-1
Cc1c(C(=O)N2CCC(Cc3ccccc3)CC2)sc2ncnc(N3CCC(C)CC3)c12,44,7,8,31
O=c1[nH]c(/C(Cl)=C/c2cccc(C(F)(F)F)c2)nc2cc(Cl)ccc12,29,-1,3,3
CCCC(=O)Nc1ccccc1Sc1ncnc2scc(-c3ccccc3)c12,40,55*,1,18
Cc1cc(NC(=O)CSc2nc(C(C)C)nc3sc4c(c23)CCCC4)no1,77*,9,2,20
COc1cccc(OCC(=O)Nc2cc(Cl)ccc2Oc2ccccc2)c1,34,95*,7,33
SMILES,CHOP inh,L major viab,RAM inhibit,WT yeast gro inh
CCOC(=O)c1c(C)oc2c1c(CN1CCN(CCO)CC1)c(O)c1ccccc12,-57,9,5,59*
COc1ccccc1NC(=O)COC(=O)c1ccc2c(c1)nc(C)n2-c1ccccc1,23,57*,2,9
Cc1c(Cl)cccc1NC(=O)CN1CCC(C(O)(c2ccccc2)c2ccccc2)CC1,-3,21,0,0
Cc1nc(C(=O)N2CCc3c([nH]c4ccccc34)C2c2cc(F)ccc2F)cs1 (configuration not stated),-17,54*,3,75*
COc1cccc(CC(=S)N2CCOCC2)c1,7,26,-1,-12
CCSC1=C(C#N)C(c2ccc(Cl)cc2)C2=C(CCCC2=O)N1 (configuration not stated),64,95*,-1,6
CC[n+]1ccc(C(=O)NCc2ccccc2)cc1,-11,-7,1,-6
CCn1c(SCC(=O)Nc2nccs2)nnc1-c1ccc(C)cc1,-23,0,3,-17
CCOC(=O)c1c(C)[nH]c(N=Nc2ccc(C)cc2)c1C,91*,-2,3,7
CCN(C(=O)CN1CCN(S(=O)(=O)c2cc(Cl)ccc2Cl)CC1)c1c(N)n(Cc2ccccc2)c(=O)[nH]c1=O,24,39,2,0
O=C(O)c1cc(N/N=C/C=C/c2ccccc2)ccc1Cl,-8,-15,3,-8
O=C(COc1ccc(Cl)cc1Cl)c1ccc[nH]1,-12,/,/,/
CCOC(=O)N1CCN(C(=O)CSCC(=O)Nc2nc(-c3cccs3)cs2)CC1,6,79*,0,-4
O=C(NCCOc1ccccc1)C(=O)c1c[nH]c2ccccc12,-6,/,/,/
O=[N+]([O-])c1cccc(/C=N\N=C2c3ccccc3-c3ccccc32)c1O,48,74*,9.9*,11
COc1ccc(CCN(Cc2cccs2)S(=O)(=O)c2ccc(-n3cnnn3)cc2)cc1OC,11,26,4,8
CCOC(=O)C1CCCN(Cc2cccc(Cl)c2)C1 (configuration not stated),37,-1,0,0
COc1ccc(NC(=O)CN2CCN(Cc3ccc4c(c3)OCO4)CC2)cc1OC,6,71*,1,-6
COc1ccc(/C=N/NC(=S)NC2CCS(=O)(=O)C2)cc1 (configuration not stated),-14,-2,1,-7
CCn1c(SCC(=O)Nc2nc(-c3ccc(C)cc3)cs2)nnc1-c1ccccc1O,86*,100*,6,0
COc1cc(Cl)cc2c1Sc1ccccc1/C2=C/CCN(C)C,44,59*,0,29
O=C(Cn1c(-c2ccccc2)noc1=O)N1CCC(Cc2ccccc2)CC1,-15,39,0,-4
CCOc1cc(C(=O)Nc2nnc(CC)s2)ccc1OCC(=O)N1CCOCC1,3,-6,0,3
COc1cc(C(=O)Nc2cc(-c3nc4cc(C)ccc4o3)ccc2C)cc(OC)c1OC,34,10,2,4
O=C(Nc1nnc(-c2ccc(Cl)cc2)o1)C1=COCCO1,-8,54*,4,17
SMILES,CHOP inh,L major viab,RAM inhibit,WT yeast gro inh
Cc1sc2ncnc(NCc3cccnc3)c2c1C,-3,5,0,17
O=C(c1ccc(CN2CCOCC2)cc1)N1CCN(Cc2ccccc2)CC1,51,76*,1,15
Cc1ccc(-c2csc3ncnc(SCc4ccc(C(=O)O)cc4)c23)cc1,37,-3,2,59*
CCS(=O)(=O)NCC(c1cccnc1)N1CCN(c2ccc(F)cc2)CC1 (configuration not stated),-1,69*,0,-8
CC(C)c1cccc(C(C)C)c1NC(=O)Cn1c(=O)cnc2ccccc21,7,92*,4,11
Cc1cccc(C)c1NC(=O)/C(=C/c1ccco1)c1ccccc1,22,20,3,0
